The results in this text go back to PubChem BioAssay AID651636 (Sanford-Burnham Center for Chemical Genomics, 2012).

Structures are written as SMILES. In all, about 360,000 compounds went through this assay and about 3,000 (0.83%) were called active. The list comes from a sample in which actives are over-represented; it also holds similar structures and randomly drawn compounds. Values without a mark were called inactive. Cut-off read from the data, not from the text of the source: active = inhibition above about 38%; inactive = the rest.

The target of the test is G-protein coupled receptor 183 (Homo sapiens) (UniProt P32249). In words: EBI2 receptor antagonists, beta-arrestin recruitment, primary screen, cell-based, luminescence, 7a,25-OHC stimulation, uHTS (AID 651636).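 Note: enzyme fragment complementation signal reports receptor beta-arrestin coupling in cells; 0% = agonist plus DMSO wells and 100% = wells without agonist.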 Conditions: 7a,25-OHC stimulated, at 5 µM, hits give high values. On the technique in general: Activated receptors often draw arrestin, which recruitment assays turn into a signal.
Chain of G-protein coupled receptor 183 (Homo sapiens) (P32249 whole entry, looked up, the tested form may be a part): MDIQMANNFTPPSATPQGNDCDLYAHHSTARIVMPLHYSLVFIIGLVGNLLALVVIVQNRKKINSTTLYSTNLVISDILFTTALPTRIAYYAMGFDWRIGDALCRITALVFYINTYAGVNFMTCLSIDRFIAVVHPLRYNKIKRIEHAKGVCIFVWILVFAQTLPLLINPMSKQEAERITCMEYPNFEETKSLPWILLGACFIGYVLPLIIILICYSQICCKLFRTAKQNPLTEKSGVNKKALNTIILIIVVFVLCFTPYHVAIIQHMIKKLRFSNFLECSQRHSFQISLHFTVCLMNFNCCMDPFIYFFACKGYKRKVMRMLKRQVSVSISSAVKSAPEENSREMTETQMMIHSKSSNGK
As for `CCN(CC(=O)NCc1cccs1)C(=O)c1ccccc1F`, the inhibition is 0.894%.

With `c1ccc(C(c2ccccc2)N2CCN(Cc3nnnn3C3CCCCC3)CC2)cc1`, the inhibition is 60.9% (active).

For the molecule `COc1ccccc1CCNC(=O)C1CCN(C(=O)/C=C/c2ccccc2)CC1`, the inhibition is 86.2% (active).

Consider `CN(O)C(=S)c1ccccc1`, for which the inhibition was 43% (active).

As for `CCCCn1nnnc1C(c1cccc(OC)c1OC)N1CCN(C/C=C/c2ccccc2)CC1` (stereo not given), the inhibition was 24.9%.

For `O=C(/C=C/c1cccc([N+](=O)[O-])c1)OCC(=O)N1CCOCC1`, the inhibition is 1.92%.

On to `Cc1ccc2c(C)c(C(=O)N3CCN(c4ccncc4)CC3)oc2c1C`, for which the inhibition was 1.76%.

With `CN(CC(=O)NC1CCN(Cc2ccccc2)CC1)S(=O)(=O)c1ccc(Cl)s1`, the inhibition was 1.99%.

With `OCCC#Cc1ccc(N2C(c3ccsc3)=Cc3ccc(F)cc3C2c2c[nH]c3ccccc23)cc1` (stereo not given), the inhibition is 10.6%.

Regarding `O=S(=O)(NCCOc1cccc2cccnc12)c1ccc(F)cc1`, the inhibition is 0.785%.

For `O=C(c1cc2ccccc2o1)N1CCN(c2cccc(C(F)(F)F)c2)CC1`, the inhibition is 36.7%.

In the case of `CCn1c(=S)sc2c(=O)n(CC(=O)Nc3ccc(OC)cc3)c(C)nc21`, the inhibition is 1.99%.

`Cc1nn(C)cc1/C=C1\CCC/C(=C\c2cn(C)nc2C)C1=O`: the inhibition was 6.14%.

`Cc1cccc(N2CCN(C(=O)/C=C/c3ccco3)CC2)c1C`: the inhibition is 33%.

As for `CN(C)C(=O)c1cccc(-c2cnc3sc(NCc4ccc5c(c4)OCO5)nn23)c1`, the inhibition is -1.54%.

For `O=C(Cc1ccccc1Cl)N1CCN(c2ccccn2)CC1`, the inhibition is 7.34%.

For the molecule `N#Cc1ccc(C2=CC(=O)C[C@H](c3ccc(Cl)cc3)C2)cc1`, the inhibition was 80.3% (active).

As for `CCOC(=O)C1CCCN(C(=O)Cn2ncc3c(=O)oc4ccc(C)cc4c32)C1` (stereo not given), the inhibition is -3.84%.

`CCc1nc2c(OCc3ccc(Cl)cc3Cl)cccn2c1N(C)C(=O)C(C)C`: the inhibition is 36.4%.

Regarding `O=C(Nc1cc2c3c(c1)CC(=O)N3CCC2)c1ccccc1F`, the inhibition is -3.38%.

On to `CCCc1cc(=O)oc2cc(OCC(=O)Nc3ccc(CN4CCOCC4)cc3)c(Cl)cc12`, for which the inhibition is -0.759%.

With `O=C(NCCN1C(=O)S/C(=C\c2cccnc2)C1=O)c1ccc(S(=O)(=O)N2CCCC2)cc1`, the inhibition is -1.14%.

In the case of `CN(C)C(=O)c1cccc(-c2cnc3c(NC=O)cc(-c4ccc(F)cc4)cn23)c1`, the inhibition was 8.37%.

With `Cc1[nH]c2c(C(=O)N3CCCC(CCC(=O)NCc4ccccc4F)C3)cccc2c1C` (stereo not given), the inhibition was 2.8%.

On to `Cc1ccc(-n2nc(-c3ccco3)cc2C(=O)NCc2cccnc2)cc1`, for which the inhibition is 7.84%.

In the case of `O=C(NCCC1CCCCN1S(=O)(=O)c1ccc(Cl)cc1)C(=O)NCc1ccco1` (stereo not given), the inhibition is 2.6%.

Regarding `COc1cccc(-c2ccc3c(c2)N(Cc2ccccc2OC)C(=O)C(C)S3)c1` (stereo not given), the inhibition was 27.4%.

Take `COc1ccc(N2CCN(C(=O)c3cccs3)CC2)cc1`: the inhibition is -0.686%.

`Cc1cccc(C)c1NC(=O)CN1CCN(c2ccc(F)cc2)CC1`: the inhibition was 0.0279%.

`CO/N=C(/CS(=O)(=O)c1ccc(Br)cc1)c1ccc(OC)cc1`: the inhibition was 2.11%.

With `Cc1ccc(CSCCNC(=O)CN(c2ccc(F)cc2)S(C)(=O)=O)cc1`, the inhibition is 59% (active).

Turning to `COCCCN(C(=O)Cn1ncc2c(=O)oc3ccc(C)cc3c21)C(C)c1ccncc1` (stereo not given), the inhibition was -3.25%.

Regarding `CC(C)c1cc(Cn2c3ccccc3c(=O)n2C(C)Cn2cc(C3CC3)nn2)on1` (stereo not given), the inhibition was -7.98%.

Consider `Cc1cc(C)c2c(=O)n3c(nc2c1)C(CC(C)C)NC(=O)c1cc2ccccc2cc1-3` (stereo not given), for which the inhibition is 77.3% (active).

For `COc1cc2c(cc1OC)CC1(CCCCC1)N=C2`, the inhibition was 7.31%.

As a reminder, the inhibition is the relative decrease from the control value, in per cent.
